Screening results deposited in PubChem by National Center for Advancing Translational Sciences (NCATS).
This is a sample that favours compounds with a hit; in the whole collection about 7.4% have one here.
SMN2 splice up – increases expression of the SMN2 splice variant | AID 1458 | 210,000 compounds, 2.8% hits | Potency, µM (top dose mostly 46.1 µM), for the others: at the top dose activity change, positive = activation, hits mostly activators | HEK293 SMN2-luciferase splicing reporter, luminescence, 30-36 h; note: % of control where 0% means no effect; nearly all actives have a fitted effect of over 55% in size
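HEK293 cells carry an SMN2 minigene-luciferase reporter in which exon 7 inclusion puts luciferase in frame. Cells were seeded at 2000 cells/well, attached for 10-12 hours, then exposed to compounds for 30-36 hours at 37C before ONE-Glo luminescence.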
ELG1 genotoxic – induces genotoxicity in HEK293T cells with luciferase-tagged ELG1 | HEK293T ELG1-luciferase reporter, luminescence, 16 h | AID 504466 | 330,000 compounds, 1.3% hits | Potency, µM (doses to about 46 µM), for the others: at the highest dose activity change, positive = activation, actives largely listed as activators; note: % of control where 0% means no effect; nearly all actives have a fitted effect of over 60% in size
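After overnight (16 hr) compound treatment at 37 °C, ELG1-luciferase HEK293T cells were lysed with ONE-Glo; luminescence quantified 30 min later at room temperature.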
FLuc modulator – inhibits or activates purified firefly luciferase, miR-21 counter-screen; AID 588342; P08659; 360,000 compounds, 6.9% hits; Potency, µM (doses to about 57.5 µM), for inactives: at the highest dose activity change, negative = inhibition, most hits filed as inhibitors; purified FLuc, Km substrates, luminescence inhibition;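 note: plate controls were vehicle for no effect and reference inhibitor for full effect; nearly all actives have a fitted effect of over 55% in size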
Target sequence (P08659 whole entry, looked up): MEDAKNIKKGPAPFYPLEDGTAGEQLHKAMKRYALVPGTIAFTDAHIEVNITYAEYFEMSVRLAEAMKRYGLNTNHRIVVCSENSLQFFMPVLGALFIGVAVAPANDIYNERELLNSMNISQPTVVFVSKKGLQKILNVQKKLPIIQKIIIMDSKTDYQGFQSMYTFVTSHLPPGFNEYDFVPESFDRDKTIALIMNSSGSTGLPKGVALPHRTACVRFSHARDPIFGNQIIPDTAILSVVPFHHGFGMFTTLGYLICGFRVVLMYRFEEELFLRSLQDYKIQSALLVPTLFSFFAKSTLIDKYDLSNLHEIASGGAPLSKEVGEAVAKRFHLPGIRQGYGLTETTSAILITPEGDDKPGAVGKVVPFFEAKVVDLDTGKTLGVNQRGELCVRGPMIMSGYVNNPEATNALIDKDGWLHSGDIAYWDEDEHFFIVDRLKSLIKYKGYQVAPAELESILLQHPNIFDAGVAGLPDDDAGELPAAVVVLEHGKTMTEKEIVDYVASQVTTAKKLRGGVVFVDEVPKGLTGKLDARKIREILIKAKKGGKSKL
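Purified P. pyralis luciferase, 10 nM final, with Km-level 10 uM D-luciferin and 10 uM ATP in 50 mM Tris acetate pH 7.5, 10 mM Mg acetate, 0.01% Tween-20, 0.05% BSA; 6-point qHTS titration about 60 µM downward; luminescence read.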
Rab9 prom act – activators of Rab9 promoter | AID 485297 | Huh7 Rab9 promoter-luciferase reporter, luminescence, 24 h | 320,000 compounds, 2.8% hits | Potency, µM (highest dose often 9.22 µM), inactives show at the highest dose activation, negative = inhibition, usual class: activators; note: % of control where 0% means no effect; nearly all actives have a fitted effect of over 60% in size
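Stable Rab9-luc Huh7, 1500 cells/well, 2 h settle; cmpd in DMSO, 24 h, 37 °C/5% CO2; luciferase reagent 10 min RT; luminescence.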
NPC1 prom act – NPC1 promoter activation | 320,000 compounds, 2.4% hits | AID 485313 | Huh7 NPC1 promoter luciferase reporter, 24 h | Potency, µM (highest dose often 9.22 µM), inactives show at the highest dose activation, most hits filed as activators; note: % of control where 0% means no effect; nearly all actives have a fitted effect of over 60% in size
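Luciferase expression driven by the NPC1 promoter was measured in stably transfected Huh7 cells after a 24 h compound incubation, using a luciferase reagent and a luminescence read.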
An asterisk follows results filed as active; ? = inconclusive; nt = no result shown; [ ] = remark or other dose. Calls come from the whole dose curve; as a rule, active = well fitted curve in the direction sought with a large enough effect; inconclusive = small, poorly fitted or top-dose-only effect, or another doubt; inactive = no such curve, though single readings can be large; an effect the other way counts as inactive or inconclusive. Potency is the fitted concentration of half-maximal effect.

SMILES	SMN2 splice up	ELG1 genotoxic	FLuc modulator	Rab9 prom act	NPC1 prom act
O=C(Nc1ccc(O)c(C(=O)O)c1)Oc1ccccc1	nt	3%	13µM*	12%	1%
O=S(=O)(c1ccc(Br)cc1)N1CCn2cccc2C1c1ccc(Br)cc1 (stereo unspecified)	nt	nt	0%	nt	nt
O=c1c2cc(-c3ccccc3)sc2ncn1-n1cccc1	?	?	-18%	1.8µM*	1.8µM*
CCOc1ccc(-c2nnc(SCC(=O)NCCc3ccccc3)nc2-c2ccc(OCC)cc2)cc1	nt	nt	6%	nt	nt
CCn1c(-c2cc(-c3ccc(C)c(C)c3)nc3ccccc23)n[nH]c1=S	nt	9%	3µM*	3%	-2%
CN1CCCN(C)C1c1cc([N+](=O)[O-])ccc1O	-11%[9.22 µM]	nt	nt	nt	nt
CCCOc1ccc(C2Nc3cccc4cccc(c34)N2)cc1	nt	4%	11µM*	4%	20%
COC(=O)CSc1nnc(-c2c[nH]c3ccccc23)o1	nt	2%	15µM*	-1%	-4%
CC(C)S(=O)(=O)c1csc(C(=O)Nc2ccc(F)cc2)c1N	nt	2.9µM*	6µM*	0.56µM*	0.56µM*
COc1ccc(-n2ccn(Cc3ccc(C)cc3)c(=O)c2=O)cc1OC	nt	nt	-6%	nt	nt
Nc1sc(-c2ccccc2)c(Cc2ccccc2)c1C(=O)O	-53%	1%	17µM*	-1%	-5%
Cc1ccc(NC(=O)CSc2nc(=O)n(Cc3ccco3)c3c2CCC3)cc1F	nt	nt	-14%	nt	nt
CCCc1nc2nc(C)c(NS(=O)(=O)c3ccc(C4CCCCC4)cc3)c(=O)n2[nH]1	nt	0%	-16%	0%	0%
Cc1ccc(NCc2nc3ccccc3n2C)cc1	2.2µM*	1.5µM*	3.4µM*	0.63µM*	1.1µM*
COc1ccc(CCNC(=S)N2CCN(S(=O)(=O)c3ccccc3F)CC2)cc1	nt	-17%	5%	-4%	-1%
CC(C)[C@H](NC(=O)c1ccccc1)C(=O)OCC(=O)N1CCCc2ccccc21	-15%	-4%	1%	-3%	-1%
CC(C)NC(=O)/C(C#N)=C/c1ccc2c(c1)OCCO2	2%	23%	9.5µM*	4%	-2%
O=C(NNC1=NS(=O)(=O)c2ccccc21)c1ccccc1Cl	nt	6%	17µM*	-9%	4%
O=S(=O)(NCc1nc2cccnc2n1Cc1ccc(F)cc1)c1ccc2c(c1)CCCC2	nt	nt	-10%	nt	nt
O=C(Cn1c(=O)n(Cc2ccc(C(=O)NCc3ccccc3Cl)cc2)c(=O)c2ccccc21)Nc1ccc(F)c(Cl)c1	-3%	nt	1%	nt	nt
COc1ccc(NC2=Nc3ccccc3CC2)cc1	13µM*	4.5µM*	11µM*	1.6µM*	2.8µM*
O=C(CCN1C(=O)/C(=C/c2ccccc2Cl)SC1=S)Nc1cccnc1	nt	0%	?	2%	0%
CCn1c(SC)nc2c([nH]c3ccccc32)c1=O	nt	nt	-9%	nt	nt
COc1ccc(OC)c(/C=C/c2ccc3cccc(O)c3n2)c1	nt	?	13µM*	6%	11%
Cc1ccccc1CNC(=O)Cc1ccc(NC(=O)N2CCCCc3ccccc32)cc1	nt	nt	-29%	nt	nt
SMILES	SMN2 splice up	ELG1 genotoxic	FLuc modulator	Rab9 prom act	NPC1 prom act
CC(=O)Nc1ccc(NC(=O)COC(=O)COc2ccc3ccccc3c2)cc1	nt	-1%	nt	nt	nt
CC1(C)CC(=O)c2cc(C(=O)Nc3ccc(Br)cc3)c(=O)[nH]c2C1	2%	nt	-6%	nt	nt
CN1C(=O)/C(=C/c2ccc(C(=O)Nc3ccc(O)cc3C(=O)O)cc2)SC1=S	nt	0%	21µM*	2%	3%
Nc1c(-c2cccc([N+](=O)[O-])c2)nc2ccccn12	?	?	17µM*	3.2µM*	?
CC(C)CN(/C=N/c1sc2c(c1C#N)CCCCC2)CC(C)C	-11%	2%	-12%	16%	5%
Cc1cc(=O)oc(C)c1C(=O)Nc1ccc(N(C)C)cc1	nt	1%	4%	-2%	-3%
Clc1ccc(C#Cc2cccnc2)cc1	nt	13%	13µM*	24%	19%
Cc1cccc(Nc2c([N+](=O)[O-])c(=O)n(C)c3ccccc23)c1	-11%[1.84 µM]	1%	21µM*	-4%	-1%
CCCN(CC(=O)Nc1ccc(Cl)cc1Cl)C(=O)/C=C/c1cc(OC)ccc1OC	nt	-2%	0%	-1%	1%
Cc1ccc(S(=O)(=O)c2cc3cc(C(=O)Nc4ccc(C)cc4C)ccc3oc2=O)cc1	10%	nt	-2%	nt	nt
Cc1c(-c2ccccc2)nnn1-c1ccc(F)cc1F	nt	?	21µM*	?	?
CN(Cc1ccc(F)cc1)C(=O)CCc1nnc(-c2ccccc2)o1	nt	?	17µM*	?	?
CCCSc1nsc(NC(=O)Nc2ccc(F)cc2F)n1	nt	-4%	?	19%	?
CS/C(N)=N/N=C/c1cc(C)ccc1O	nt	7.3µM*	1.2µM*	0.16µM*	1.1µM*
COc1ccc(/C=C2\Oc3cc(OCC(=O)N4CCC(C(=O)O)CC4)ccc3C2=O)c(OC)c1OC	nt	6%	?	-6%	-1%
O=C(NC1CCCCC1)c1n[nH]c2c1CC(c1ccccc1)CC2 (stereo unspecified)	nt	?	3µM*	1.8µM*	2.2µM*
COc1ccc(C2=NN(c3ccccc3)C(c3ccc(OC)c(OC)c3)C2)cc1 (stereo unspecified)	nt	6%	?	?	27%
Cc1cccc(NC(=O)COc2ccc(-c3nn(C)c(=O)c4ccccc34)cc2)c1	-13%	2%	-1%	0%	-3%
Cn1ncc(Cl)c1C(=O)NC(=S)Nc1sc2c(c1C#N)CCCCC2	-17%	1%	12µM*	5%	19%
O=C(CCC(=O)c1cccs1)OCC(=O)c1ccccc1	nt	-2%	nt	nt	nt
CCOC(=O)N1CCc2c(sc(NCc3cccc(F)c3)c2C(=O)Nc2ccc(OCC)cc2)C1	nt	nt	24µM*	nt	nt
O=C(Nc1ccc2ncccc2c1)c1ccccc1Br	nt	6.5µM*	12µM*	2.8µM*	?
CCOc1ccc(C(=O)Nc2cccc(-c3nc4cccnc4s3)c2C)cc1OCC	nt	nt	2%	nt	nt
Cc1cnc(C(=O)Oc2c(C)ccc(C)c2C)cn1	3%	-8%	3%	-2%	-9%
COc1ccc(OC)c(N/C=C/C(=O)c2ccccc2)c1	nt	?	0.067µM*	?	?
CCn1c(/C=C/c2ccccc2)nc2ccccc21	7.1µM*	?	0.6µM*	1.3µM*	2µM*
COc1cc(OC)cc(C(=O)Nc2ccc([N+](=O)[O-])cn2)c1	-8%	11%	-2%	-1%	5%
COc1ccc(NC(=O)N2CCOc3ccc(Cl)cc32)cc1	nt	nt	-15%	nt	nt
c1ccc(-c2ccc(-c3csnn3)cc2)cc1	?	13%	?	2µM*	2.2µM*
CN(C)c1ccc(/C=C/C(=O)c2ccc3c(c2)OCCO3)cc1[N+](=O)[O-]	-17%	17%	9.5µM*	13%	10%
